For 17 compounds, composite z-score and z-score results are on record in PubChem BioAssay.

Active and inactive are the calls of the source.

Assay [1] deals with Plasmodium falciparum Sir2 (PF13_0152, Sir2A). Briefly: Plasmodium falciparum Sir2A binding compounds – biochemical, small-molecule microarray, 635 nm fluorescence, primary screen (AID 1098).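 Note: score merges spot fluorescence intensity with its signal-to-noise ratio.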 As to conditions: fluorescence 635 nm, higher = more signal.
A short description of assay [2]: probe aDKK1 binding to arrayed compounds – biochemical, biotinylated probe, 635/667 nm fluorescence, primary screen (AID 1099).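 Note: score merges 667nm spot fluorescence with signal to noise across triplicate slides; reference of the scale not given here.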 As to conditions: small-molecule microarray, higher = more signal.
A short description of assay [3]: probe aCHRDL2 binding to arrayed compounds – biochemical, biotinylated probe, 635/667 nm fluorescence, primary screen (AID 1100). The conditions noted are these: small-molecule microarray, higher = more signal.
Assay [4] in a line: change in splice reporter luminescence, either direction, cell-based, HEK293, spliceosome inhibition project, primary screen (AID 1101).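 Note: HEK293 cells carrying a splicing-competent luciferase reporter gene; test concentration not given here.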 As to conditions: HEK293 splicing luciferase reporter, 24 h, higher = more signal, called active from +8 up or from −8 down.
Assay [5] addresses Fibroblast growth factor 10 (Homo sapiens) (UniProt O15520). Description: compounds binding fibroblast growth factor 10 – biochemical, small-molecule microarray, 635 nm fluorescence, primary screen (AID 1102). The conditions noted are these: FGF10 binding, fluorescence 635 nm, higher = more signal.
Assay [6] relates to glycogen synthase kinase-3 (GSK3A per assay name; protocol says GSK3B). Briefly: compounds binding glycogen synthase kinase-3 – biochemical, small-molecule microarray, 635 nm fluorescence, GSK3A, primary screen (AID 1103). Note: the record names both GSK3A and GSK3B. The conditions noted are these: fluorescence 635 nm, higher = more signal.
Assay [7] concerns the target Epidermal growth factor receptor (Homo sapiens) (UniProt P00533). Description: compounds binding epidermal growth factor receptor – biochemical, small-molecule microarray, 635 nm fluorescence, primary screen (AID 1104).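 Note: score merges 667 nm emission intensity with spot signal to noise over triplicate slides.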 As to conditions: EGFR binding, higher = more signal.
Assay [8] has as its target Follistatin-related protein 3 (Homo sapiens) (UniProt O95633). Description: compounds binding follistatin-related protein 3 – biochemical, small-molecule microarray, 635 nm fluorescence, primary screen (AID 1105).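 Note: score merges emission near 667 nm and signal to noise per printed spot across three slides.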 The conditions noted are these: FSTL3 binding, higher = more signal.
Assay [9] has as its target Dickkopf-related protein 1 (Homo sapiens) (UniProt O94907). Description: small molecules binding DKK1 protein – biochemical, small-molecule microarray, 635 nm fluorescence scan, primary screen (AID 1106).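 Note: score merges emission near 667 nm with signal to noise over three replicate slides.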 As to conditions: higher = more signal.
For assay [10], the system named is Inhibin beta A chain (activin A). Briefly: small molecules binding activin A – biochemical, small-molecule microarray, 635 nm fluorescence scan, primary screen (AID 1107).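 Note: mouse activin A protein probed at 4.33 µg/mL on printed slides; score merges bound-protein fluorescence near 667 nm with spot signal-to-noise.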 As to conditions: INHBA, higher = more signal.

Chain of Epidermal growth factor receptor (Homo sapiens) (P00533 whole entry, looked up): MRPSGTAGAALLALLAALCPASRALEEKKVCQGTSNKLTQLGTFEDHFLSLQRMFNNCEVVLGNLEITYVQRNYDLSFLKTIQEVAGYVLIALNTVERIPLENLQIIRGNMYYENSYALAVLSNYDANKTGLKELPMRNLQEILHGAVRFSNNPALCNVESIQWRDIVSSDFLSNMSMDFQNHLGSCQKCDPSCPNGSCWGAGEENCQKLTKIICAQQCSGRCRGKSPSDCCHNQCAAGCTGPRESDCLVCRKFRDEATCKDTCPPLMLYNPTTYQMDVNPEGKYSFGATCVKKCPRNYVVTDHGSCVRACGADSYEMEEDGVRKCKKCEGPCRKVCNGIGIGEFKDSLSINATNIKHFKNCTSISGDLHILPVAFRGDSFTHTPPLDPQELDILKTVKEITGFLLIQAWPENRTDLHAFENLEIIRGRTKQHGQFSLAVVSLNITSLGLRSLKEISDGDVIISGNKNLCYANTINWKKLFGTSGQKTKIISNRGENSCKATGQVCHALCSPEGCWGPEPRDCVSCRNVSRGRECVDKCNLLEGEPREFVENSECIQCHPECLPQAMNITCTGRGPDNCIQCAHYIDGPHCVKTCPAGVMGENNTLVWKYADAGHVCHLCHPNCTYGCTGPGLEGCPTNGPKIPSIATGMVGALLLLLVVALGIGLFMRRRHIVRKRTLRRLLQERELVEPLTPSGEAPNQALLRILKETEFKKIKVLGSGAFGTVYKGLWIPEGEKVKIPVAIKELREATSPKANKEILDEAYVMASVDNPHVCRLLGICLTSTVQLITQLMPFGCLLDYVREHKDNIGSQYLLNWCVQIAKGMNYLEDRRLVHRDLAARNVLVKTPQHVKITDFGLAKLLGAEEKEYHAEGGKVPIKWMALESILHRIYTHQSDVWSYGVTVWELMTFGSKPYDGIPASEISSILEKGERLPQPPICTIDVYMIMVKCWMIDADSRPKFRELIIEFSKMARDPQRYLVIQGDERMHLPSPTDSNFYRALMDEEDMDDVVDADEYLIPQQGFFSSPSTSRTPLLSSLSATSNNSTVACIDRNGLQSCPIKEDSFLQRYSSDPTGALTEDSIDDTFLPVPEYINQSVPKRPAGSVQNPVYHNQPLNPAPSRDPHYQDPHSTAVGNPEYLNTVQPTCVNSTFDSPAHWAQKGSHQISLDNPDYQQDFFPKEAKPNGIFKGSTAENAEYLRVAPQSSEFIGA
Chain of Fibroblast growth factor 10 (Homo sapiens) (O15520 whole entry, looked up): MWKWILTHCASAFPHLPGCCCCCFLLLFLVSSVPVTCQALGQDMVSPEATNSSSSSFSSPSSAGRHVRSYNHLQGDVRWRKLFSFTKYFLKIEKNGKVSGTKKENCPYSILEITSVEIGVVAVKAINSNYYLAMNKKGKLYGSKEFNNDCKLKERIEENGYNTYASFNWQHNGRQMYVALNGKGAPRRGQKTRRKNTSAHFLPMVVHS
Chain of Follistatin-related protein 3 (Homo sapiens) (O95633 whole entry, looked up): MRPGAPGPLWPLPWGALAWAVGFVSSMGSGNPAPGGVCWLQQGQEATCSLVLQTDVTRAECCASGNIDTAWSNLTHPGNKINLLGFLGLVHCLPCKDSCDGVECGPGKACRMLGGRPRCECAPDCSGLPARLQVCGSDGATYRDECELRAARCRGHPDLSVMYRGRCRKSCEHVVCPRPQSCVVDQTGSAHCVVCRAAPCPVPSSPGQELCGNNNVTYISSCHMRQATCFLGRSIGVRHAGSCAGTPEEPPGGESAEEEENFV
Chain of Dickkopf-related protein 1 (Homo sapiens) (O94907 whole entry, looked up): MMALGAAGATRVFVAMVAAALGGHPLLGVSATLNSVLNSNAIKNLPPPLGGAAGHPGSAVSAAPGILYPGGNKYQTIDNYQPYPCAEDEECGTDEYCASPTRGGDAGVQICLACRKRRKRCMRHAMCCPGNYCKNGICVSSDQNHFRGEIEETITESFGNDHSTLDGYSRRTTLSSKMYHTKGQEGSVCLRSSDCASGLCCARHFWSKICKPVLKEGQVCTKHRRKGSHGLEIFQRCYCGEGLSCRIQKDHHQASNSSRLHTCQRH

Regarding `COC(=O)C(CC#Cc1ccc2c(c1)[C@]1(C(=O)N2)[C@H](c2ccc(OCCO)cc2)N2[C@H](c3ccccc3)[C@H](c3ccccc3)OC(=O)[C@H]2[C@@H]1C(=O)NC[C@H](O)c1ccccc1)C(=O)OC`, the composite z-score is 1.62 in assay [1]; 0.392 in assay [2]; 0.473 in assay [3]; 0.826 in [5]; 0.801 in [6]; 0.0713 in assay [7]. The figures for the composite z-score in assay [8], in assay [9] and in assay [10] were 0.617, 0.271 and 0.39, respectively. In assay [4], the z-score was 0.348 (inactive).
Regarding `COC(=O)[C@@]1(Cc2ccc(OC)cc2)[C@H]2c3cc(C(=O)N4CCCC4)n(CCc4c[nH]c5cc(F)ccc45)c3C[C@H]2CN1C(=O)c1ccccc1`, the composite z-score in [1] came to 1.31; in assay [2] it was 0.185; in [3], 1.19; in assay [5] it was 0.875; in assay [6] it was 1.09; in [7] it was 0.0022. The figures for the composite z-score in assay [8], in [9] and in [10] were 0.988, -0.0303 and 0.831, respectively. The z-score in [4] is -0.332 (inactive).
As to `COCCOC(=O)N1C(=O)[C@@]2(c3cc(C#CCC(C(=O)OC)C(=O)OC)ccc31)[C@H](c1ccccc1OCCO)N1[C@H](c3ccccc3)[C@H](c3ccccc3)OC(=O)[C@H]1[C@@H]2C(=O)N1CCc2cc(OC)c(OC)cc2C1`, the composite z-score in [1] was 1.24; in assay [2], 0.176; in assay [3], -0.131; in assay [5] it was 1.16; in [6], 1.33; in [7], 0.99. Also, the composite z-score in [8] was determined as 1.3; in assay [9] it was 1.42; in assay [10] it was 0.645. Also, in assay [4], the z-score is -0.988 (inactive).
With `O=C1O[C@@H](c2ccccc2)[C@@H](c2ccccc2)N2[C@@H](c3ccc(O)cc3)[C@]3(C(=O)Nc4ccc(C#CC5=CCCCC5)cc43)[C@@H](C(=O)O)[C@H]12`, the composite z-score in [1] worked out at 1.14; in assay [2], 0.799; in assay [3] it was 0.999; in assay [5], 0.277; in assay [6], 0.653; in assay [7], 0.035. Also, the composite z-score in assay [8] stood at 0.545; in assay [9] it was 0.0526; in [10] it was 1.19. In addition, the z-score in [4] is -1.05 (inactive).
With `CCN(CC)c1ccc(N2CC=CC34O[C@@H]5C=CCCOC(=O)C5[C@H]3C(=O)N(CCCCCO)[C@@H]4C2=O)cc1` (stereo not given in full), the composite z-score in [1] was -0.144; in assay [2], -0.0409; in [3], 0.0109; in assay [5] it was -0.292; in assay [6], -0.139; in assay [7], -0.76. For the same compound, the composite z-score in [8] was -0.339; in assay [9], -0.182; in assay [10] it was 1.52. Also, the z-score in assay [4] was -0.779 (inactive).
Consider `COc1ccc(C(O)C2C=CC3C(=O)N(C)C(=O)C3N2Nc2ccccc2)cc1OCc1ccccc1` (stereo not given), for which the composite z-score came out at 1.1 in [1]; 0.679 in assay [2]; 0.85 in [3]; 0.868 in [5]; 0.841 in assay [6]; 0.165 in assay [7]. Besides, the composite z-score was 0.814 in [8], -0.0523 in assay [9] and 0.152 in [10]. In addition, in [4], the z-score is 0.89 (inactive).
Turning to `CC(=O)NCCCC[C@@H]1NC(=O)[C@@H]2C[C@H](C(=O)NCCCCCCNC(=O)CS)[C@H](c3ccc(O)cc3)N2C1=O`, the composite z-score in [1] was 1.18; in assay [2] it was -0.194; in assay [3] it was 0.52; in assay [5] it was -0.37; in assay [6], -0.0984; in assay [7], -0.755. The composite z-score is -0.353 in [8], -0.233 in assay [9] and -0.989 in assay [10]. Further, the z-score in [4] is 0.584 (inactive).
For the compound `COCCOC(=O)N1C(=O)[C@@]2(c3cc(C#CCCO)ccc31)[C@H](c1ccc(O)cc1)N1[C@H](c3ccccc3)[C@H](c3ccccc3)OC(=O)[C@H]1[C@@H]2C(N)=O`, the composite z-score in assay [1] was 1.33; in assay [2], 0.407; in assay [3], 0.654; in assay [5], 0.173; in assay [6], 0.169; in assay [7], -0.709. The composite z-score in assay [8] was -0.0665; in [9], -0.282; in [10], 0.907. In assay [4], the z-score was -0.626 (inactive).
Take `C[N+](C)(C)CCCCCCNC(=O)[C@H]1C[C@H]2C(=O)N3CCC[C@H]3C(=O)N2[C@H]1c1ccc(O)cc1`: the composite z-score is 1.07 in assay [1]; -0.258 in assay [2]; -0.201 in [3]; 0.205 in assay [5]; 0.196 in [6]; -0.278 in assay [7]. The composite z-score in [8] worked out at 0.196; in [9], 0.744; in assay [10], 1.03. The z-score in assay [4] is -0.677 (inactive).
In the case of `C[C@]1(C(=O)NCc2ccccc2)c2ccccc2C(=O)N(Cc2ccc(OC(F)(F)F)cc2)[C@H]1c1ccc(CO)cc1`, the composite z-score was 0.0162 in [1]; -0.098 in [2]; 0.663 in [3]; 0.0259 in [5]; 0.0034 in [6]; -0.535 in assay [7]. Moreover, the results for the composite z-score in assay [8], in assay [9] and in [10] were 0.115, -0.393 and 0.0615, respectively. Also, the z-score in assay [4] was -0.557 (inactive).
Turning to `COc1ccc(CCNC(=O)[C@@]2(c3ccc([N+](=O)[O-])cc3)CC(=O)N(CC34CC5CC(CC(C5)C3)C4)[C@@H]2c2ccc(CO)cc2)cc1`, the composite z-score in assay [1] amounted to 1.06; in [2], 1.38; in [3], 0.764; in assay [5], 0.76; in assay [6], 1.07; in assay [7] it was 0.453. For the same compound, the composite z-score in assay [8] was 1.03; in assay [9] it was 0.828; in [10], 0.432. For the same compound, in [4], the z-score is 0.539 (inactive).
Consider `COC(=O)c1ccc(OC)c(/C=C\CC(OC(C)=O)c2ccccc2)c1` (stereo not given), for which the composite z-score in assay [1] is -0.22; in assay [2] it was -0.146; in assay [3], 0.0946; in [5], -0.207; in assay [6] it was 0.147; in [7], 0.643. Also, the composite z-score in [8] worked out at 0.137; in assay [9] it was 0.305; in assay [10], 1.89. In addition, the z-score in assay [4] is -0.582 (inactive).
For the compound `COc1cc2c(cc1O)C(C)N(Cc1cccc(OC(F)(F)F)c1)CC2` (stereo not given), the composite z-score is 1.7 in [1]; 0.0376 in assay [2]; 0.23 in [3]; 1.24 in [5]; 0.219 in [6]; -0.425 in assay [7]. For the same compound, the composite z-score was 0.514 in [8], 0.188 in [9] and 0.902 in assay [10]. Besides, in assay [4], the z-score is -0.0689 (inactive).
On to `CCOC(=O)C1=C[C@@H](CC)N(S(=O)(=O)c2ccc(C)cc2)[C@H]1c1ccccc1`, for which the composite z-score is 0.689 in assay [1]; -0.1 in assay [2]; 0.521 in assay [3]; 0.769 in assay [5]; 1.01 in [6]; 0.586 in assay [7]. Also, the composite z-score in assay [8] stood at 0.59; in assay [9], 0.43; in assay [10], 0.538. Also, the z-score in [4] was 0.803 (inactive).
Consider `COC(=O)[C@@]1(Cc2ccccc2)[C@H]2c3cc(C(=O)N4CCCC4)n(Cc4ccc(C)o4)c3C[C@H]2CN1C(=O)c1ccccc1`, for which the composite z-score was 1.21 in assay [1]; 0.526 in [2]; 1.13 in [3]; -0.143 in assay [5]; 0.0411 in assay [6]; 0.36 in [7]. Besides, the composite z-score is 0.276 in [8], -0.578 in assay [9] and 1.23 in assay [10]. Further, the z-score in [4] was -2.62 (inactive).
As for `O=C1C[C@]2(c3ccc([N+](=O)[O-])cc3)C(=O)N(CC(F)(F)F)c3cc(CO)ccc3[C@H]2N1CC12CC3CC(CC(C3)C1)C2`, the composite z-score is 1.75 in assay [1]; -0.157 in assay [2]; 0.115 in assay [3]; 0.0399 in [5]; 0.284 in assay [6]; -0.736 in [7]. The results for the composite z-score in assay [8], in assay [9] and in assay [10] were 0.23, 0.301 and 0.36, respectively. Also, the z-score in [4] was 0.452 (inactive).
Consider `C=CCOC(=O)[C@@H]1[C@H]2C(=O)O[C@H](c3ccccc3)[C@H](c3ccccc3)N2[C@H](c2ccc(OCCOC(=O)[C@@H]3C[C@@H]4C(=O)N[C@@H](Cc5ccccc5)C(=O)N4[C@@H]3c3cccc(OCCO)c3)cc2)[C@@]12C(=O)Nc1ccc(I)cc12`, for which the composite z-score in [1] is 1.12; in assay [2], -0.0053; in assay [3], -0.0587; in assay [5] it was 1.21; in assay [6], 0.954; in assay [7], 0.934. In addition, the composite z-score turned out to be 1.1 in assay [8], 0.991 in assay [9] and 1.06 in [10]. For the same compound, the z-score in assay [4] is -0.76 (inactive).
